Screening data from PubChem.
HT1080 IDH1KD tx: HT-1080 IDH1 knockdown cell toxicity (counter line); HT-1080 IDH1 knockdown viability, ATP luminescence, 48 h; Potency, µM (top dose mostly 46.1 µM), usual class: cytotoxic; 2% of 360,000 active; AID 686971
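After a 2 h attachment period, IDH1KD HT-1080 cells took pin-transferred compound for 48 h at 37 °C; ATP-based luminescence after 10 min room-temperature reagent incubation reported viability.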
KB-V1 cytotox: kills drug-selected multidrug resistant KB-V1 cells | KB-V1 MDR cells viability, CellTiter-Glo, 72 h | Potency, µM (titrated, usually from 46.1 µM), hits mostly cytotoxic | 3.4% of 400,000 active | AID 1347076; note: nearly all actives have a fitted effect of over 60% in size
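Readout: CellTiter-Glo luminescence, 10 min after addition. Cells: KB-V1 MDR subline, 72 h at 37 degrees C with compound. Analysis: corrected, normalized data fitted to concentration-effect curves.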
HT1080NT lethal: kills 2HG-producing HT-1080-NT fibrosarcoma cells; Potency, µM (top dose mostly 46.1 µM), actives largely listed as cytotoxic; 1.6% of 360,000 active; AID 686970; HT-1080-NT fibrosarcoma viability, CellTiter-Glo ATP luminescence, 48 h;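 note: NT is the 2HG producing partner of a matched IDH1 knockdown line; nearly all actives have a fitted effect of over 55% in size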
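Compounds were tested in concentration-response format on HT-1080-NT cells for 48 hours at 37 degrees C. Cell viability came from CellTiter-Glo luminescence; curves were classified by r2, response magnitude and activity.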
KB-3-1 cytotox: kills parental KB-3-1 adenocarcinoma cells. KB-3-1 viability, CellTiter-Glo ATP luminescence, 72 h. Potency, µM (highest dose often 46.1 µM), hits mostly cytotoxic. 1.4% of 400,000 active. AID 1347075; note: nearly all actives have a fitted effect of over 60% in size
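72 h, 37 °C compound treatment of KB-3-1 parental cells; CellTiter-Glo added, 10 min, luminescence read. Data corrected against DMSO-only plates and normalized before curve fitting.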
MCF10A rerep: inducers of DNA re-replication in MCF 10A breast cells; MCF 10A DNA re-replication, Hoechst nuclear intensity, 48 h; Potency, µM (highest dose often 46.1 µM), usual class: activators; 2.9% of 350,000 active; AID 624296; note: nearly all actives have a fitted effect of over 50% in size
SW480 rerep: inducers of DNA re-replication in SW480 colon cancer cells | Potency, µM (titrated, usually from 46.1 µM), hits mostly activators | 1.8% of 340,000 active | SW480 DNA re-replication, Hoechst DNA content imaging, 48 h; note: nearly all actives have a fitted effect of over 55% in size
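Quantitative HTS format with DMSO vehicle controls; 48 hr drug incubation at 37 C, then 40 min Hoechst staining and scanning imager measurement at 405 nm excitation.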
Numbers stand for hits; . = inactive; ? = inconclusive; / = no result given; ! = not active in a repeat; [ ] = another dose, or the depositor's remark. Shown are actives, neighbours in structure and some others; about 8% of the full set was active somewhere. Calls come from the whole dose curve; as a rule, active = well fitted curve in the direction sought with a large enough effect; inconclusive = small, poorly fitted or top-dose-only effect, or another doubt; inactive = no such curve, though single readings can be large; an effect the other way counts as inactive or inconclusive.

SMILES	HT1080 IDH1KD tx	KB-V1 cytotox	HT1080NT lethal	KB-3-1 cytotox	MCF10A rerep	SW480 rerep
Cc1ccc(CC2(OCCN(C)C)CCC(C(C)(C)C)CC2)cc1 (configuration not stated)	.	18µM	.	?	?	.
Nc1ncnc2c1ncn2C1OC(COP(=O)(O)O)C(O)C1O (configuration not stated)	?	.	7.3µM	.	.	.
CCOC(=O)C(C)N1N=C(/C=C/c2ccc(C)cc2)CCC1=O (configuration not stated)	.	16µM	.	?	.	.
COc1cccc2c1OCC(C(=O)O)C2 (configuration not stated)	?	.	.	.	.	.
CCOC(=O)c1ccc(Nc2c(-c3cccc(O)c3)nc3nc[nH]n23)cc1	/	.	/	.	/	/
O/N=C/c1cc2ccccc2n1Cc1ccccc1F	.	.	.	.	.	.
Cc1ccc(-n2ncc3c(N4CCN(Cc5ccccc5)CC4)ncnc32)cc1Cl	/	.	/	.	/	/
O=C(NCCOc1ccc2ccccc2c1)c1cncc(Br)c1	.	.	.	.	.	.
COCCCNC(=O)/C=C1\Sc2ccccc2N(Cc2ccccc2F)C1=O	.	.	.	.	?	18µM
Cc1cccc(CN2C(=O)c3ccccc3Sc3ccc(C(=O)N4CCCC4)cc32)c1	/	.	/	?	/	/
O=C(NN1C(=O)c2cc(Br)ccc2NC1c1ccccc1Cl)c1ccncc1 (configuration not stated)	.	.	.	.	.	21µM
COc1cc(NC(=O)c2c3c(nc4ccccc24)C(=O)N(C2CCCCC2)C3)cc(OC)c1	/	.	/	.	/	/
Cc1ccc(NC(=O)CSc2nc(C)c(C)c(C)n2)cc1S(=O)(=O)N1CCOCC1	.	?	.	.	.	.
CC1CCN(C(=O)COC(=O)c2ccc3c(c2)C(=O)N(Cc2ccco2)C3=O)CC1	.	.	.	.	?	.
N=c1c(C(=O)NCc2ccccc2)cc2c(=O)n3ccccc3nc2n1Cc1ccco1	.	.	.	.	13µM	16µM
Cc1ccc(S(=O)(=O)Cc2ccc([N+](=O)[O-])cc2)cc1	.	.	.	.	?	.
COc1ccc(CCNc2ncnc3[nH]ncc23)cc1OC	.	.	?	.	.	.
Cc1cc2ccccc2c[n+]1C1CCCCC1	/	.	/	4.61µM	/	/
CCOC(=O)c1c(C)c(C(=O)NCCN2CCOCC2)c(C)n1CC	.	.	?	.	.	.
COc1ccc(C(=O)O/N=C(\N)Cc2ccc(Cl)cc2)cc1OC	?	?	14.6µM	?	?	?
COc1ccc(C(NC(=O)c2c(F)c(F)c(F)c(F)c2F)c2ccccc2)cc1 (configuration not stated)	?	.	?	?	6.5µM	?
COc1cccc(C(=O)N2N=C(c3ccccc3)CC2(O)C(F)(F)F)c1 (configuration not stated)	.	16µM	.	.	?	.
CS(=O)(=O)c1cccc(C(=O)Nc2nnc(C3=COCCO3)o2)c1	.	.	.	.	.	?
Cc1ccc2nc(-c3ccco3)c(Nc3ccccc3)n2c1	.	10µM	.	.	.	?
COc1ccc(S(=O)(=O)Nc2cc3c4c(c2)CC(=O)N4CCC3)cc1C	.	?	.	.	.	.
SMILES	HT1080 IDH1KD tx	KB-V1 cytotox	HT1080NT lethal	KB-3-1 cytotox	MCF10A rerep	SW480 rerep
CC1(C(=O)NCc2ccccc2)Cc2c(-c3ccc4c(c3)OCO4)ccnc2O1 (configuration not stated)	?	2.1µM	?	4.6µM	/	/
O=C1OC(c2ccc(Br)cc2)=N/C1=C\N1CCCCC1	.	.	.	.	.	.
COc1cc2c(-c3ccc(O)cc3)nc3c(c(C)nn3-c3ccccc3)c2cc1OC	.	3.66µM	.	?	14.6µM	?
CCc1ccnc(NS(=O)(=O)c2ccc3c(c2)CCO3)c1	.	.	.	.	.	.
O=C1C=C(N(CCO)Cc2ccccc2)c2ccccc2C1=O	14.6µM	18.4µM	8.2µM	?	6.51µM	14.6µM
NS(=O)(=O)c1ccc(O)c(NC(=O)c2ccc([N+](=O)[O-])o2)c1	?	?	?	?	?	12µM
COc1ccccc1NS(=O)(=O)c1ccc(Cl)c(NC(=S)NC(=O)C2CCCC2)c1	?	?	.	.	?	.
COc1ccccc1CNC(=O)[C@H](CCSC)NC(=O)[C@@H]1Cc2ccccc2CN1	.	.	.	?	.	7.31µM
COc1ccc(C(=O)/C=C/c2cn(CN3CCN(C)CC3)c3ccccc23)cc1	?	.	.[9.24 µM]	?	8.2µM	21µM
COc1ccc(NC(=O)/C(C#N)=C\C=C\c2ccco2)cc1	20.6µM	10.3µM	?	7.31µM	11.6µM	/
Cc1ccc(C(=O)CSc2nc(-c3ccccc3)ccc2C#N)cc1	.	.	.	.	3.7µM	?
Cc1ccccc1NC(=S)NCc1ccc2c(c1)cc(C)n2C	?	21µM	15µM	?	?	16µM
O=C(NNc1ccccc1[N+](=O)[O-])Nc1ccc(Cl)c(Cl)c1	18µM	.	18µM	?	?	.
COc1ccc(NC(=O)NNC(=O)c2cc3occc3n2C)c(OC)c1	.	.	.	.	.	.
Cc1oc(-c2ccccc2Cl)nc1CN1CCCC1c1ccc(F)cc1 (configuration not stated)	.	?	.	.	.	.
C/C(=N\NC(=O)c1nnn(-c2nonc2N)c1CSc1ccccc1)c1ccco1	.	.	.	.	.	.
CC(C)CN(C(=O)CN(C)C(=O)Cc1ccccc1Cl)c1c(N)n(CC(C)C)c(=O)[nH]c1=O	.	.	.	.	.	.
COc1ccccc1NC(=O)c1cccc(S(=O)(=O)N2CCN(Cc3ccccc3)CC2)c1	.	.	.	.	.	.
C=CCN1C(=O)C2C3CC(=O)C(c4ccccc43)C2C1=O (configuration not stated)	.	.	.	.	.	5.17µM
COc1ccc(OC)c(-c2nc3c(C)n[nH]c(=O)c3[nH]2)c1	?	18.4µM	?	.	.	.
O=C(NCCN1CCOCC1)NC1(C(F)(F)F)Oc2ccc(Cl)cc2O1 (configuration not stated)	.	?	.	4.61µM	.	.
